# Source: ChEMBL document CHEMBL4808148, “HDAC6 screening dataset using tau-based substrate in an enzymatic assay yields selective inhibitors and activators” (2021)
# Out of some 5,600 compounds screened, about 150 (2.7%) showed an effect of 50% or more. For the sample, strong results were picked, then their nearest neighbours and some compounds at random.
# What was measured:
# [1] = target: T1, Protein deacetylase HDAC6 (Homo sapiens) (UniProt Q9UBN7); settings: at 10 µM
# T1 sequence (whole entry): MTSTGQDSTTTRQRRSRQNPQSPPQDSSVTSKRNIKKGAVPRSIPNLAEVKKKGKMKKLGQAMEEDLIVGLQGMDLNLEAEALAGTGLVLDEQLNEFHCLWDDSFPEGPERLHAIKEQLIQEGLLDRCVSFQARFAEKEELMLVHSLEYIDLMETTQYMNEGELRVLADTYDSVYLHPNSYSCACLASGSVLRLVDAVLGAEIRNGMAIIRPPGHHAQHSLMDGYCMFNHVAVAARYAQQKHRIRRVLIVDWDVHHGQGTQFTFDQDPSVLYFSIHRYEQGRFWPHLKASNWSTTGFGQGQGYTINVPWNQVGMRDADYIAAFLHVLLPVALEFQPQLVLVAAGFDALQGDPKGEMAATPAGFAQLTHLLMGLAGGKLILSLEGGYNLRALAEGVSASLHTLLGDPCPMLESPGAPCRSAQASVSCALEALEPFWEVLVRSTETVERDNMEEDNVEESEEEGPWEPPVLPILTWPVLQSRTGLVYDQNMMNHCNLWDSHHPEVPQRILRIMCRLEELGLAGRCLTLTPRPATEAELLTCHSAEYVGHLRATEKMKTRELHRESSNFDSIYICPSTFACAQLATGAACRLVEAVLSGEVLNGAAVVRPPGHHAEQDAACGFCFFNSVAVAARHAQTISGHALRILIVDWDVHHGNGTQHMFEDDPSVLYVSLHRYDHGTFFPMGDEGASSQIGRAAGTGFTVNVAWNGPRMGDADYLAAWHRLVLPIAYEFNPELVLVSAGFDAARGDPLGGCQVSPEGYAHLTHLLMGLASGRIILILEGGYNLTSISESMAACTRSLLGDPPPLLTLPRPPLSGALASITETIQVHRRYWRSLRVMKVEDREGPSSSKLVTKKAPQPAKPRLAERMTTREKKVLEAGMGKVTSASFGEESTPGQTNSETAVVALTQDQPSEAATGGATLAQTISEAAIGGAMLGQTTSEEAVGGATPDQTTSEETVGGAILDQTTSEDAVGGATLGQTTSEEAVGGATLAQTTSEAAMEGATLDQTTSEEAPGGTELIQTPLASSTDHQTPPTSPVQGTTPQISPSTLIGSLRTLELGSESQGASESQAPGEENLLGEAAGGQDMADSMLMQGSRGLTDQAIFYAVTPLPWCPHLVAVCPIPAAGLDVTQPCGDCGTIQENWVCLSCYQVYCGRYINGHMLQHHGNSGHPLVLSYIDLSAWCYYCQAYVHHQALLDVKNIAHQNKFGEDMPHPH
# [2] = target: Protein deacetylase HDAC6 (Homo sapiens) (UniProt Q9UBN7); settings: at 10 µM; remark: listed apart in the source
Compound,inhibition [1],inhibition [2]
COc1ccc(-c2cc(=O)c3c(O)c(OC)c(O)cc3o2)cc1OC,58.5%,
"ACRIFLAVINE HYDROCHLORIDE, CHEMBL5219995",,7.54%
COc1ccc2[nH]c(C(=O)c3ccccc3)cc2c1,73.2%,
O=C(COc1ccc(Cl)cc1)N1CCN(Cc2ccc3c(c2)OCO3)CC1,-0.58%,
CC(C)(N)c1cc(C(=O)N[C@@H]2CCc3ccc(Oc4ccnc5c4CCC(=O)N5)cc3C2)cc(C(F)(F)F)c1,-1.36%,
Cc1cc(Cl)ccc1OCCCC(=O)NO,87.1%,
CC(=O)Nc1ccc(CC(=O)O)cc1,-5.64%,
O=c1c2ccccc2oc2ccccc12,37.9%,
Nc1n[nH]c2nnc(-c3c(-c4ccccc4)nn4ccccc34)cc12,1.45%,
COc1cc2nc(C3CC3)nc(N3CCN(c4ccccc4OC)CC3)c2cc1OC,0%,
CCOC(=O)N1c2ccc(C(F)(F)F)cc2[C@@H](N(Cc2cc(C(F)(F)F)cc(C(F)(F)F)c2)C(=O)OC)C[C@H]1CC,-1.4%,
O=C1Nc2ccccc2/C1=C1/Nc2ccccc2/C1=N\O,36.4%,
Nc1ncc2c(n1)CC(c1ccco1)CC2=O (stereo not drawn),10.6%,
Cc1cccc(N2CC(CO)OC2=O)c1 (stereo not drawn),-6.61%,
CSc1cc2c(cc1C(F)(F)F)N(C(=O)Nc1cccnc1)CC2,1.32%,
O=C(CCNNC(=O)c1ccncc1)NCc1ccccc1,-3.21%,
NC(=O)c1cccnc1,9.25%,

Compound,inhibition [1],inhibition [2]
CC1CCc2c(cc(Br)c(F)c2Br)N1C=O (stereo not drawn),3.01%,
O=C(/C=C/c1ccc(O)c(O)c1)c1ccc(O)cc1O,99.2%,
Oc1cc(O)cc(/C=C/c2ccc(O)c(O)c2)c1,74%,
CNC(=O)O[C@H]1COc2ccc(N3CCN(C4COC4)CC3)cc2[C@@H]1NC(=O)c1ccc(F)cc1,-3.83%,
COc1cc(NC(=O)c2ccc(-c3ccc(Cl)cc3)o2)cc(OC)c1,4.45%,
O=C(O)CCCN1C(=O)c2cccc3cccc(c23)C1=O,-1.41%,
O=c1c(O)c(-c2ccc(O)cc2)oc2cc(O)cc(O)c12,47.1%,
CCOc1cc(OCC)c(C(=O)CCC(=O)O)cc1OCC,-6.02%,
Cc1ccc(-c2ncn(-c3ccc(Nc4nccc(-c5cccc(N6CCOCC6)c5)n4)cc3)n2)cn1,14.5%,
O=C(O)CCCCN(CCc1ccccc1OCc1ccc(CCc2ccccc2)cc1)Cc1ccc(C(=O)O)cc1,-4%,
O=C(O)CCCc1ccccc1,-4.8%,
"CARBOPLATIN, CHEMBL1351",,-2.28%
COc1cccc(/C=N/C=N/c2cccc(OC)c2)c1,89.1%,
O=C(O)CN1C(=O)c2cccc3cccc(c23)C1=O,5.8%,
O=C(O)[C@H](Cc1c[nH]c2ccccc12)N1C(=O)c2ccccc2C1=O,3.67%,
Cc1ccc(OCCSc2ncccn2)c(Br)c1,77.5%,
